Data taken from PubChem BioAssay (EPA / NIEHS).
Results filed as inconclusive are left out. The source made the active and inactive calls. The calls were made as follows, unless noted: active = hit-call score of the fitted dose curve at least 0.9, where 1 is the maximum; inactive = score below 0.9.

Key:
[1] = BSK_SAg_PBMCCytotoxicity: PBMC Cytotoxicity Assessment in the BioMAP Diversity Plus: SAg Assay (AID 2283093); settings: primary human HUVEC with PBMC;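 also: PBMC viability measured as Alamar Blue reduction fluorescence at 546/580 nm; fitted both ways against DMSO so a hit may be loss or gain of signal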;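 as to AC50: PBMC superantigen activated with SEB plus TSST-1 one hour after compound addition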
How it was run: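 Alamar Blue reduction (6 h, ex/em 546/580 nm) read after 90 h culture of PBMC pre-dosed 1 h then stimulated with SEB plus TSST-1, 20 ng/mL each. Gain or loss of signal fitted relative to DMSO.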

[2] = read-out: Interleukin-8 (IL8), CXCL8 (gene 3576); assay: BSK_SAg_IL8: BioMAP Diversity Plus: SAg Assay for Interleukin-8 (IL8) Biomarker Activity (AID 2283094); settings: primary human HUVEC with PBMC; actives raise or lower the signal
How it was run: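 HUVEC/PBMC co-culture, 24 h post-dose; IL-8 by ELISA. Gain or loss of signal fitted bidirectionally vs DMSO baseline.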

[3] = BSK_SAg_Proliferation: Cell Proliferation Assessment in the BioMAP Diversity Plus: SAg Assay (AID 2283095); settings: primary human HUVEC with PBMC;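 also: relative cell number as total protein by SRB absorbance in sub-confluent culture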
How it was run: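 HUVEC/PBMC co-culture, 96-well. TCA-fixed (10%), 0.1% SRB stain, A560 at 96 h. Protein content used as viability readout; bidirectional fitting vs DMSO control.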

[4] = BSK_SAg_SRB: Viability Assessment in the BioMAP Diversity Plus: SAg Assay (AID 2283096); settings: primary human HUVEC with PBMC;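 also: cells read one day after compound addition; hits may be either gain or loss of signal compared with DMSO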
How it was run: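 SRB absorbance at 560 nm served as the viability read-out. Cells (HUVEC plus peripheral blood mononuclear cells) were TCA-fixed and stained 24 h post-dosing; activity fitted in both directions against DMSO controls.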

[5] = molecular target: human CYP19A1, CYP19A1 (gene 1588) (UniProt P11511); assay: NVS_ADME_hCYP19A1: NovaScreen (NVS) CYP450-related Enzyme Activity (ADME) Assay for human CYP19A1 (AID 2283098; active = hit-call score of the fitted dose curve at least 0.9, where 1 is the maximum)
Sequence of human CYP19A1, CYP19A1 (gene 1588) (P11511 whole entry, looked up): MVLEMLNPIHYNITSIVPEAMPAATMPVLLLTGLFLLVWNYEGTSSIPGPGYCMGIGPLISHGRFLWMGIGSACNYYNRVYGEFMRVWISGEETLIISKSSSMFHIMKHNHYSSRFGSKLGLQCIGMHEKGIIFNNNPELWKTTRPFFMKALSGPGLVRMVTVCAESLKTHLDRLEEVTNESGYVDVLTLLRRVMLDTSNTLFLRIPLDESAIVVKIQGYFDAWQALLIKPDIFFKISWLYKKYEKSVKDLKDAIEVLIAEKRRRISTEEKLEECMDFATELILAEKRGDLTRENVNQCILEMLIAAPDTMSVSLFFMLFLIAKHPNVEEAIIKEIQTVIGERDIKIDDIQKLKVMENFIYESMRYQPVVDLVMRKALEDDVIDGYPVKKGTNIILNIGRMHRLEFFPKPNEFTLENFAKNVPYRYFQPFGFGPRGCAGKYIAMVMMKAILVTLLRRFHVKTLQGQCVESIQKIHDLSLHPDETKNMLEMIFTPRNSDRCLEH
How it was run: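 Primary testing was in duplicate at a single 10 uM concentration, with actives followed up in concentration-response series. Fluorescence read-out of recombinant enzyme activity at 0.5 h, cell-free. Acetonitrile was the negative-control baseline.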

[6] = molecular target: human CYP2A6, CYP2A6 (gene 1548) (UniProt P11509); assay: NVS_ADME_hCYP2A6: NovaScreen (NVS) CYP450-related Enzyme Activity (ADME) Assay for human CYP2A6 (AID 2283099; active = hit-call score of the fitted dose curve at least 0.9, where 1 is the maximum)
Sequence of human CYP2A6, CYP2A6 (gene 1548) (P11509 whole entry, looked up): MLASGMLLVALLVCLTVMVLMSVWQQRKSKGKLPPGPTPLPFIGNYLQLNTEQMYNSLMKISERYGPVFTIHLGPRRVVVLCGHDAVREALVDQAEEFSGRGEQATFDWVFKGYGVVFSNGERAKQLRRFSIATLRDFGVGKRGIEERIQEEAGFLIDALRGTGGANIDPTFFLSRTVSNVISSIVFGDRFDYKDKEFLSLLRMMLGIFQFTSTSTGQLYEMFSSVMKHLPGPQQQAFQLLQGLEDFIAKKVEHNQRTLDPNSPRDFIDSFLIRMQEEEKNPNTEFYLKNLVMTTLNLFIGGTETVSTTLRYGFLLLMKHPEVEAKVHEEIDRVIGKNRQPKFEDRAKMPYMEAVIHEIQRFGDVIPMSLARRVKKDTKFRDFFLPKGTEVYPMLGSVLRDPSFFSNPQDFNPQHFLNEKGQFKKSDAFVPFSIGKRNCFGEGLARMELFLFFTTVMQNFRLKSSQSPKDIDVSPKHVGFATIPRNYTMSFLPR
How it was run: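 Fluorescent substrate turnover by recombinant CYP2A6 (insect cell source), 0.5 h read. Screen: 10 uM, duplicate; threshold hits (e.g. 30% inhibition) → singleton concentration-response, top 20 uM. Positive and negative controls on every plate.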

[7] = molecular target: human CYP1A1, CYP1A1 (gene 1543) (UniProt P04798); assay: NVS_ADME_hCYP1A1: NovaScreen (NVS) CYP450-related Enzyme Activity (ADME) Assay for human CYP1A1 (AID 2283100; active = hit-call score of the fitted dose curve at least 0.9, where 1 is the maximum)
Sequence of human CYP1A1, CYP1A1 (gene 1543) (P04798 whole entry, looked up): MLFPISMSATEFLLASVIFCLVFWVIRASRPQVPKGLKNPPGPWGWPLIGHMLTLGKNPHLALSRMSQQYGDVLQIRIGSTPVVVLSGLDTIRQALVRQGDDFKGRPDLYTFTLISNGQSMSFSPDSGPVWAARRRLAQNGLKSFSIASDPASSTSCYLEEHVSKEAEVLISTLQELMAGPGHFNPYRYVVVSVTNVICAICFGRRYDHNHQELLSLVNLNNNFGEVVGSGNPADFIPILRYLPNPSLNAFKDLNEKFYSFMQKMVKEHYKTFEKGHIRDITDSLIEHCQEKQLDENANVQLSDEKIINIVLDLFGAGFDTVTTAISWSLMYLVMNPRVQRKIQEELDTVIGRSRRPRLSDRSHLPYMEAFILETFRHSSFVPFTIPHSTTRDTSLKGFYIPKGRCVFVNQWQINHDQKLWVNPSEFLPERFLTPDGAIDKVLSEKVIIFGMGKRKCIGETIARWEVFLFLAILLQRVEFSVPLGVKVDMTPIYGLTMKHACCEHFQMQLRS
How it was run: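 Recombinant hCYP1A1 + fluorogenic substrate, cell-free; 1 h; fluorescence read. Single-point 10 uM (duplicate) → concentration series, max 20 uM. Acetonitrile negative control.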

[8] = molecular target: human CYP2B6, CYP2B6 (gene 1555) (UniProt P20813); assay: NVS_ADME_hCYP2B6: NovaScreen (NVS) CYP450-related Enzyme Activity (ADME) Assay for human CYP2B6 (AID 2283101; active = hit-call score of the fitted dose curve at least 0.9, where 1 is the maximum)
Sequence of human CYP2B6, CYP2B6 (gene 1555) (P20813 whole entry, looked up): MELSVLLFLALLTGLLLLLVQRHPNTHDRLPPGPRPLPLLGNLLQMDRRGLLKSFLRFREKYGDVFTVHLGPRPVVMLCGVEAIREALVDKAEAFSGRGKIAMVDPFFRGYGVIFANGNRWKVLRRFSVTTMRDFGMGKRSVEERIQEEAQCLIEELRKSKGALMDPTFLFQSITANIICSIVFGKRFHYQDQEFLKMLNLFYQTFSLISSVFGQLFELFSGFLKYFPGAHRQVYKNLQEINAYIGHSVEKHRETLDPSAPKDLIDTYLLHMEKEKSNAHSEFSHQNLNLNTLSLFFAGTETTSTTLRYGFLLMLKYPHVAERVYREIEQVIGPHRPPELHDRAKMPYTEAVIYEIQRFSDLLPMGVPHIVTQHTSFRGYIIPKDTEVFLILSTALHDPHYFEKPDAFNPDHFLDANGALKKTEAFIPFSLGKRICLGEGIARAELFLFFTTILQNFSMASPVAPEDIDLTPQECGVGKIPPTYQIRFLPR
How it was run: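 Cell-free recombinant enzyme assay with a fluorogenic substrate; fluorescence intensity read 1 hour after dosing. Loss of signal relative to acetonitrile negative control indicates inhibition. Primary screen run in duplicate at 10 uM, actives then tested in concentration series.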

[9] = molecular target: human CYP1A2, CYP1A2 (gene 1544) (UniProt P05177); assay: NVS_ADME_hCYP1A2: NovaScreen (NVS) CYP450-related Enzyme Activity (ADME) Assay for human CYP1A2 (AID 2283102; active = hit-call score of the fitted dose curve at least 0.9, where 1 is the maximum;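 as to AC50: fluorescence from turnover of a fluorogenic substrate by recombinant insect-cell CYP1A2; potency for inhibition since loss of fluorescence marks reduced CYP1A2 activity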)
Sequence of human CYP1A2, CYP1A2 (gene 1544) (P05177 whole entry, looked up): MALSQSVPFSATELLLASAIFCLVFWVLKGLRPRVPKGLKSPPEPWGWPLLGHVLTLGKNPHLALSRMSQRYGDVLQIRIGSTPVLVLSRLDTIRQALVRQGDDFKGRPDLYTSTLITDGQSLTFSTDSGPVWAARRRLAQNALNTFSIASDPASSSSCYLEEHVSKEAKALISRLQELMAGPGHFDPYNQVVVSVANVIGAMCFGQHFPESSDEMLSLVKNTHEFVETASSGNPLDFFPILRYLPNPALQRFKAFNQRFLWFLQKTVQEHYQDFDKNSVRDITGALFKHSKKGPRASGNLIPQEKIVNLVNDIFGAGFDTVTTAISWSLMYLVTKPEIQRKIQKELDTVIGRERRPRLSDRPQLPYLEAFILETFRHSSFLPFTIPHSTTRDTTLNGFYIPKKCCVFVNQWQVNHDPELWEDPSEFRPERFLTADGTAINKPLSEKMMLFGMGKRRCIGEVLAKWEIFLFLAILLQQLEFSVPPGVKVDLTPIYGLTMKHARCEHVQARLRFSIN
How it was run: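 rec. hCYP1A2 (insect cells), cell-free; fluorogenic substrate; 0.5 h; FI read. Baseline = acetonitrile; signal loss = inhibition. 10 uM duplicate primary → conc. series for actives.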

[10] = molecular target: human CYP2D6, CYP2D6 (gene 1565) (UniProt P10635); assay: NVS_ADME_hCYP2D6: NovaScreen (NVS) CYP450-related Enzyme Activity (ADME) Assay for human CYP2D6 (AID 2283107; active = hit-call score of the fitted dose curve at least 0.9, where 1 is the maximum)
Sequence of human CYP2D6, CYP2D6 (gene 1565) (P10635 whole entry, looked up): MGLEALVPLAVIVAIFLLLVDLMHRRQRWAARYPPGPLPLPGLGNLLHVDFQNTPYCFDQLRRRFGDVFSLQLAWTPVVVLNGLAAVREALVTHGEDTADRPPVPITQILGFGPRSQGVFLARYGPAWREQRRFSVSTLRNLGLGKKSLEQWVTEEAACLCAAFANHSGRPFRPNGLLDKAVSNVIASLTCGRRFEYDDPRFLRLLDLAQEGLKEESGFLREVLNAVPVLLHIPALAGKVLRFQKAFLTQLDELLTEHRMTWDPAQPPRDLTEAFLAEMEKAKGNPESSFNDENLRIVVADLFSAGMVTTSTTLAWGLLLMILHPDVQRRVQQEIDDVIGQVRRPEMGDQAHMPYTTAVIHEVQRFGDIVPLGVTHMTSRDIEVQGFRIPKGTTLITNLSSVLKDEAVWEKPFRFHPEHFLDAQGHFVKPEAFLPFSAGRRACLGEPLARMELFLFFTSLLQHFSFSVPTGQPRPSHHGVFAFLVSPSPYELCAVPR
How it was run: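 Insect-cell recombinant enzyme + fluorogenic substrate, cell-free; 1 h incubation; fluorescence intensity readout. Acetonitrile = neg. ctrl/baseline. Single-point 10 uM, duplicate; follow-up concentration series.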

Measured: AC50

FC(F)(F)C(F)(F)C(F)(F)C(F)(F)C(F)(F)C(F)(F)I
inactive: [1] | [2] | [3] | [4]

NC(=O)NN=Cc1ccc([N+](=O)[O-])o1
inactive: [1] | [2] | [4] | [5] | [6]
active: [3] 20 µM

COS(C)(=O)=O
inactive: [1] | [2] | [3] | [4]

C[C@]12C=CC(=O)C=C1CC[C@H]1[C@@H]3C[C@@H](O)[C@](O)(C(=O)CO)[C@@]3(C)C[C@H](O)[C@@]12F
inactive: [1] | [2] | [3] | [4]

CCCCCOC(C)=O
inactive: [2] | [4]
active: [1] 30.3 µM | [3] 15.1 µM

Cc1cccc(O)c1C
inactive: [1] | [2] | [3] | [4]

CCCCCCCCN(C)C
inactive: [1] | [2] | [3] | [4]

S=P(N1CC1)(N1CC1)N1CC1
inactive: [1] | [2] | [4]
active: [3] 4.15 µM

COc1cc(C(C)C)c2c(c1)S(=O)(=O)N(COc1cc(=O)n3cccc(OCCN4CCCCC4)c3n1)C2=O
active: [3] 7.69 µM
inactive: [1] | [4]

C=CCc1cc(S(=O)(=O)c2ccc(O)c(CC=C)c2)ccc1O
active: [1] 36.8 µM | [2] 11.4 µM | [3] 17.1 µM | [4] 19.2 µM | [7] 2.32 µM | [8] 2.77 µM | [9] 3.26 µM | [10] 0.567 µM

CC(C)CC(C)O (stereo not drawn)
inactive: [1] | [2] | [3] | [4]

Cc1nccn1-c1ccc(Sc2cccc(C3(C(N)=O)CCOCC3)c2)cc1
inactive: [1] | [4]
active: [2] 5.42 µM | [3] 5.48 µM

OC[C@H]1O[C@@](CO)(O[C@H]2O[C@H](CO)[C@@H](O)[C@H](O)[C@H]2O)[C@@H](O)[C@@H]1O
inactive: [1] | [2] | [3] | [4]

CCN(CC)C(=S)SSC(=S)N(CC)CC
inactive: [5]
active: [1] 20 µM | [2] 32.5 µM | [3] 6.07 µM | [4] 30.8 µM | [8] 0.405 µM | [9] 1.2 µM

O=C1CN(N=Cc2ccc([N+](=O)[O-])o2)C(=O)N1
inactive: [1] | [2] | [4]
active: [3] 9.07 µM | [10] 4.5 µM

CCCC(CCC)C(=O)O
inactive: [1] | [2] | [3] | [4] | [5]

CCCCCCCC1CCC(=O)O1 (stereo not drawn)
inactive: [2] | [3] | [4]

CCCOc1ccc(S(=O)(=O)N2CCN(CC)CC2)cc1-c1nc2c(CC)n(Cc3ccccn3)nc2c(=O)[nH]1
inactive: [1] | [2] | [3] | [4]

NC(=O)N(O)[C@@H]1COc2cc(OCc3ccccc3)ccc21
inactive: [1] | [2] | [3] | [4] | [8]

FC(F)(F)COC(OCC(F)(F)F)OCC(F)(F)F
inactive: [1] | [2] | [3] | [4]

CCc1cccc(CC)c1N
inactive: [1] | [2] | [3] | [4]

OCCOCCOCCO
inactive: [1] | [2] | [3] | [4]

CCn1nc(C)c2c1C(=O)NCC(c1ccc(O)cc1)=N2
active: [3] 20 µM | [10] 6.23 µM
inactive: [1] | [2] | [4]

CCCCCCCCCC
inactive: [1] | [2] | [3] | [4] | [9] | [10]
active: [8] 10 µM

CCCCCCOC(=O)CC(CC(=O)OCCCCCC)(OC(=O)CCC)C(=O)OCCCCCC
active: [1] 4.11 µM | [3] 9.76 µM
inactive: [2] | [4]

c1ccc2c(c1)-c1cccc3c1c-2cc1ccccc13
inactive: [1] | [2] | [3] | [4]
